Values joined by “and” are separate entries in the source; they are usually repeats but may differ in a detail not shown here. Identical values can stand only once. Records with an inconclusive call do not appear. A structure can be active in one record and inactive in another. Active and inactive are the calls of the source. Unless noted, calls come from the whole dose curve; as a rule, active = well fitted curve in the direction sought with a large enough effect in the repeat runs; inconclusive = weak or mixed curves; inactive = no such curve, though single readings can be large; an effect the other way counts as inactive or inconclusive.
Key:
[1] = qHTS assay to identify small molecule agonists of H2AX (AID 1224845; active = well fitted activation curve with a large enough effect in the signal ratio in the repeat runs, not every such curve was filed as active; the % refers to the signal ratio; note: potency is the fitted concentration of half-maximal effect)
Outline: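 Wild-type CHO-K1 cells plated overnight, then exposed 3 hr at 37C to compounds at 15 concentrations (0.76% DMSO). Lysed, then HTRF anti-pH2AX(S139)-cryptate/anti-H2AX-d2 detection after 24 hr at room temperature; emissions 665 and 620 nm.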

[2] = qHTS assay to identify small molecule agonists of the hypoxia (HIF-1) signaling pathway (AID 1224846; active = well fitted activation curve with a large enough effect in the signal ratio in the repeat runs, not every such curve was filed as active; the % refers to the signal ratio)
Outline: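 Compounds from the Tox21 10K library, dissolved in DMSO, are tested for induction of a hypoxia response element–controlled beta-lactamase reporter in ME-180 cells. Exposure lasts 17 hrs at 37C after a 5 hr settling period, followed by CCF4-AM FRET substrate.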

[3] = qHTS assay to identify small molecule agonists of H2AX - cell viability counter screen (AID 1224847; calls by dose curve; note: top concentration of the series differs between compounds; nearly all actives have a fitted effect of over 30% in size)
Outline: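 Viability of CHO-K1 (wild type) cells after 3 hr compound exposure was measured by CellTiter-Glo luminescence.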

[4] = qHTS RealTime-Glo MT Cell Viability Assay in HepG2 cells - 24 hour (AID 1224867); note: nearly all actives have a fitted effect of over 50% in size; note: potency is the fitted concentration of half-maximal effect
Outline: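 Luminescence read-out: viable HepG2 cells reduce a prosubstrate to a NanoLuc substrate, giving a signal proportional to live cell number. Reads taken at 0, 8, 16, 24, 32 and 40 h of compound exposure at 37 C.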

[5] = qHTS RealTime-Glo MT Cell Viability Assay in HEK293 cells - 32 hour (AID 1224868); note: nearly all actives have a fitted effect of over 50% in size; note: potency is the fitted concentration of half-maximal effect; for activity change, negative = cytotoxic: top concentration of the series differs between compounds
Outline: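 Nonlytic real-time viability readout: viable cells convert prosubstrate to NanoLuc substrate, giving luminescence proportional to live cell number. HEK293, 600 cells/well, compound added after 5 h, continuous culture at 37 C.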

[6] = A CellTox Green Cytotoxicity Assay to monitor cytotoxicity in HEK293 cells - 0 hour (AID 1224869); note: nearly all actives have a fitted effect of over 50% in size; note: potency is the fitted concentration of half-maximal effect
Outline: (§1)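 Cells (HEK293, 600/well) and dye reagent are dispensed together. After 5 h at 37 C, 23 nL compound is pinned in. Plates stay at 37 C for 40 h with fluorescence read at 0h, 8h, 16h, 24h, 32h and 40h.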

[7] = qHTS RealTime-Glo MT Cell Viability Assay in HepG2 cells - 40 hour (AID 1224870); note: nearly all actives have a fitted effect of over 50% in size; note: potency is the fitted concentration of half-maximal effect
Outline: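 HepG2 cells mixed with RealTime-Glo MT reagents (NanoLuc plus cell-permeant prosubstrate) were seeded at 600 cells/well, incubated 5 h at 37 C/5% CO2, then pinned with compounds in DMSO; nonlytic luminescence tracked viability during 40 h treatment.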

[8] = A CellTox Green Cytotoxicity Assay to monitor cytotoxicity in HEK293 cells - 40 hour (AID 1224871); note: nearly all actives have a fitted effect of over 45% in size; note: potency is the fitted concentration of half-maximal effect
Outline: as §1

[9] = qHTS assay to identify small molecule antagonists of the estrogen related receptor (ERR) signaling pathway from Tox21 library (AID 1224848); note: nearly all actives have a fitted effect of over 50% in size; note: potency is the fitted concentration of half-maximal effect
Outline: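 First, 2,000 ERR cells per well were plated and held 6 h at 37 C/5% CO2. Next, compounds in DMSO were pinned in and left 18 h at 37 C. Finally, ONE-Glo was added and luminescence read after 30 min at room temperature.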

[10] = qHTS assay to identify small molecule agonists of the estrogen related receptor (ERR) signaling pathway from Tox21 library (AID 1224849; calls by dose curve; note: nearly all actives have a fitted effect of over 15% in size); conditions: ERR reporter cell line, ONE-Glo luciferase, 18 h
Outline: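 Cells carrying the ERR reporter were plated and allowed to settle for 6 h, exposed to library compounds for 18 h at 37 C, then lysed with ONE-Glo and luminescence measured.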
% is set by controls: 0 for no effect and ±100 for the full control effect.

CCCCNS(=O)(=O)c1ccc(C)cc1
inactive: Potency [1] | Potency [2] | Potency [3] | Potency [4] | Potency [5] | Potency [6] | Potency [7] | Potency [8]

FC(F)(F)c1cccc(Cl)c1
inactive: Potency [1] | Potency [2] | Potency [3] | Potency [4] | Potency [7] | Potency [8]

CC(=O)OCC=C(C)C
inactive: Potency [1] | Potency [2] | Potency [3] | Potency [4] | Potency [5] | Potency [6] | Potency [7] | Potency [8]

Cl[Si](Cl)(c1ccccc1)c1ccccc1
inactive: Potency [1] | Potency [2] | Potency [3] | Potency [4] | Potency [5] | Potency [7]

COC(C)=O
inactive: Potency [1] | Potency [2] | Potency [3] | Potency [4] | Potency [5] | Potency [6] | Potency [7] | Potency [8]

CCN1C(=O)c2ccccc2C1Nc1ccc(OCCN2CCCCC2)cc1 (centres undefined)
active: Potency [5] 5.35 µM
inactive: Potency [1] | Potency [2] | Potency [3] | Potency [4] | Potency [6] | Potency [7] | Potency [8]

OC12N=C(c3ccccc3)SC1Cc1cc(Cl)ccc12 (centres undefined)
active: activity change, positive = activation ([10]; at 92.4 µM (top of the series)) 47.6%
inactive: Potency [1] | Potency [2] | Potency [9] | Potency [4] | Potency [6] | Potency [7] | Potency [8]

CC(C)(C)CC(C)(C)c1ccc(Nc2ccc(C(C)(C)CC(C)(C)C)cc2)cc1
inactive: activation (H2AX phosphorylation) [1] 0.788% [at 14 µM] | activation [2] 3.2% [at 7.01 µM] | activity change, negative = cytotoxicity [3] 0.45% [at 14 µM] | activity change, negative = cytotoxicity [4] 0.0274% [at 6.97 µM] | cytotoxicity [6] 3.78% [at 6.97 µM] | activity change, negative = cytotoxic [7] -1.04% [at 6.97 µM] | cytotoxicity increase [8] 0.599% [at 6.97 µM]

OC/C=C/CO
inactive: Potency [1] | Potency [2] | Potency [3] | Potency [4] | Potency [5] | Potency [6] | Potency [7] | Potency [8]

c1cnccn1
inactive: Potency [1] | Potency [2] | Potency [3] | Potency [4] | Potency [5] | Potency [6] | Potency [7] | Potency [8]

ClCCl
inactive: Potency [1] | Potency [2] | Potency [3] | Potency [4] | Potency [6] | Potency [7] | Potency [8]

CN(C)Cc1ccccc1O
inactive: Potency [1] | Potency [2] | Potency [9] | activity change, positive = activation ([10]; at 92.4 µM (top of the series)) 0.52% | Potency [4] | Potency [5] | Potency [6] | Potency [7] | Potency [8]

O=C(O)c1ccc2cc(C(=O)O)ccc2c1
inactive: Potency [1] | Potency [2] | Potency [3] | Potency [4] | Potency [5] | Potency [6] | Potency [7] | Potency [8]

CCCCOC(=O)CO
inactive: Potency [1] | Potency [2] | Potency [3] | Potency [4] | Potency [5] | Potency [6] | Potency [7] | Potency [8]

CCC(CC)(CC(=O)Nc1cccc(/C=C/c2nc(C3CCC3)cs2)c1)C(=O)O
inactive: Potency [1] | Potency [2] | Potency [3] | Potency [4] | Potency [5] | Potency [6] | Potency [7] | Potency [8]

Cc1cc(C(C)(C)C)cc(C)c1CC1=NCCN1
inactive: Potency [1] | Potency [3] | Potency [9] | activity change, positive = activation ([10]; at 42.5 µM (top of the series)) -3.5% | Potency [4] | Potency [5] | Potency [7] | Potency [8]

CC[N+](CC)(CC)CCOc1ccc(/C=C/c2ccccc2)cc1
inactive: Potency [1] | Potency [2] | activity change, positive = activation ([10]; at 42.5 µM (top of the series)) -43%
active: Potency [9] 7.5 µM | Potency [7] 23.9 µM | Potency [8] 6.01 µM

COc1cccc2c1C(=O)c1c(O)c3c(c(O)c1C2=O)C[C@@](O)(C(C)=O)C[C@@H]3O[C@H]1C[C@H](N)[C@H](O)[C@H](C)O1
active: Potency [1] 0.0391 µM | Potency [4] 24.7 µM | Potency [5] 69.6 nM and 3.4 nM | Potency [6] 43.9 µM | Potency [7] 19.6 µM
inactive: Potency [3] | Potency [9] | activity change, positive = activation ([10]; at 42.5 µM (top of the series)) -0.62% | activity change, positive = activation ([10]; at 92.4 µM (top of the series)) -74.3%
43.9 µM (active) and inactive: Potency [8]

COc1ccc2c(c1)c(CC(=O)OC/C=C(\C)CC/C=C(\C)CCC=C(C)C)c(C)n2C(=O)c1ccc(Cl)cc1
inactive: Potency [1] | Potency [3] | Potency [9] | activity change, positive = activation ([10]; at 42.5 µM (top of the series)) -0.248% | Potency [4] | Potency [5] | Potency [6] | Potency [7] | Potency [8]

Fc1ccc(C(c2ccc(F)cc2)N2CCNCC2)cc1
inactive: Potency [1] | Potency [3] | Potency [4] | Potency [6] | Potency [7] | Potency [8]
